Screens: PubChem, National Center for Advancing Translational Sciences (NCATS)
TDP1 cell CPT: growth inhibition of DT40 Tdp1-/-;hTDP1 cells with camptothecin (screen for TDP1 inhibitors); chicken DT40 Tdp1-/-;hTDP1 cells + 20 nM CPT, ATP luminescence, 48 h; 12% of 420,000 active; Potency, µM (highest dose often 46.2 µM), actives largely listed as inhibitors; AID 686979; also: nearly all actives have a fitted effect of over 55% in size
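Cell growth measured by CellTiter-Glo luminescence after a minimum 48 h, 37 C compound exposure with 20 nM CPT in Tdp1-knockout DT40 cells stably expressing hTDP1, seeded 400/well; qHTS titration format.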
HT1080 IDH1KD tx: toxicity to HT-1080 IDH1 knockdown cells (counter line); HT-1080 IDH1 knockdown viability, ATP luminescence, 48 h; Potency, µM (highest dose often 46.1 µM), most hits filed as cytotoxic; 2% of 360,000 active; AID 686971
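IDH1KD HT-1080 cells, 750/well, RPMI + 5% FBS; compound pinned after 2 h settling; 48 h, 37 °C; CellTiter-Glo luminescence; % activity normalised to DMSO and no-cell wells; curves fitted, classed by r2 and efficacy.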
IL-1B inflam inh: blocks inflammasome-driven IL-1 beta release; THP-1 LPS/ATP IL-1B secretion, AlphaLISA, 16 h; hits give low values; activity change, % at 57.5 µM; 4.7% of 360,000 active; in the data active = activity change below about -50%; inconclusive = mostly about -30% to -49%
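THP-1 cells pretreated 1 hr with compounds (up to 57.5 uM final), then stimulated with LPS (250 ng/mL final) plus ATP (1.25 mM final); secreted IL-1B measured by AlphaLISA after 16 hr, decreased signal indicating inhibition.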
HT1080NT lethal: kills 2HG-producing HT-1080-NT fibrosarcoma cells | HT-1080-NT fibrosarcoma viability, CellTiter-Glo ATP luminescence, 48 h | AID 686970 | Potency, µM (top dose mostly 46.1 µM), hits mostly cytotoxic | 1.6% of 360,000 active;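 also: NT is the 2HG producing partner of a matched IDH1 knockdown line; nearly all actives have a fitted effect of over 55% in size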
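Fibrosarcoma NT cells, 750 per well in 5% FBS RPMI, were exposed to compound for 48 hours. Viability: CellTiter-Glo luminescence.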
TDP1 cell noCPT: qHTS for Inhibitors of human tyrosyl-DNA phosphodiesterase 1 (TDP1): qHTS in cells in absence of CPT. DT40 Tdp1-/- hTDP1 cells, no CPT, ATP luminescence, 48 h. 15% of 420,000 active. Potency, µM (top dose mostly 46.2 µM), usual class: inhibitors. AID 686978, 2013; also: nearly all actives have a fitted effect of over 55% in size
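Stably hTDP1-transfected Tdp1-null chicken DT40 cells were treated with library compounds minus camptothecin and grown for at least 48 hr at 37 °C, after which cellular ATP was quantified by luminescence.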
Of the large screens only hits and unclear results are named; the others gave an inactive call. Sampled rows, rich in hits. Any-hit rate of the full collection: about 19%. Unless noted, calls follow the shape of the dose curve; as a rule, active = well fitted curve in the direction sought with a large enough effect; inconclusive = small, poorly fitted or top-dose-only effect, or another doubt; inactive = no such curve, though single readings can be large; an effect the other way counts as inactive or inconclusive.

COc1ccc(N(CC(=O)NCc2ccc(C)cc2)S(=O)(=O)c2c(C)noc2C)cc1	none
CC(C(=O)NCc1ccccc1)N(Cc1ccccc1Cl)C(=O)c1snc(C(N)=O)c1N (stereo not given)	TDP1 cell CPT inconclusive, IL-1B inflam inh -75
Cc1cccnc1C(NC(=O)C1CCN(CCCOc2ccc(F)cc2)CC1)c1ccccc1 (stereo not given)	TDP1 cell CPT inconclusive, HT1080 IDH1KD tx inconclusive, IL-1B inflam inh inconclusive, HT1080NT lethal inconclusive, TDP1 cell noCPT 20.6µM
O=C(Nc1ccc(F)c(Cl)c1)c1cncs1	none
Cn1nc(C(F)(F)F)c(-c2ccc(Br)cc2)c1NC(=O)Nc1ccc(F)cc1F	TDP1 cell CPT inconclusive, HT1080 IDH1KD tx 18µM, HT1080NT lethal inconclusive, TDP1 cell noCPT inconclusive (no result: IL-1B inflam inh)
CC(C)CC(=O)/C(=C\c1ccc(Cl)cc1Cl)n1cncn1	TDP1 cell CPT 2.9µM, HT1080 IDH1KD tx 2.9µM, IL-1B inflam inh -104, HT1080NT lethal 5.8µM, TDP1 cell noCPT 1.8µM
COCCNc1nc2cc(-c3ccsc3)sc2c(=O)n1C	TDP1 cell CPT inconclusive
COc1ccccc1C(=O)Nc1nc(-c2ccccc2)ns1	TDP1 cell noCPT 23µM (no result: HT1080 IDH1KD tx, IL-1B inflam inh, HT1080NT lethal)
N/C(=N\OC(=O)c1cnn(-c2ccccc2)c1C(F)(F)F)c1ccc(C(F)(F)F)cc1	TDP1 cell CPT inconclusive, TDP1 cell noCPT inconclusive
CCOC1=C2CN(S(=O)(=O)c3ccc(C)cc3)[C@H](c3ccccc3)C[C@H]2[C@H]2C(=O)N(c3ccccc3)C(=O)[C@H]2C1	none
Cc1ccc(NC(=O)COc2coc(CN3c4ccccc4CC3C)cc2=O)c(C)c1 (stereo not given)	TDP1 cell CPT inconclusive, TDP1 cell noCPT 13µM
Cc1n[nH]c(C)c1S(=O)(=O)N1CCCC(C(=O)NC2CCCCC2)C1 (stereo not given)	none
COc1ccc(N(C)S(=O)(=O)c2cccc(C(=O)NCc3ccc4c(c3)OCO4)c2)cc1	TDP1 cell CPT inconclusive, IL-1B inflam inh inconclusive, TDP1 cell noCPT inconclusive
CN(C(=O)c1cccc(NC(=O)Cc2ccc(NC(=O)C3CCCN(C(=O)C4CCCCC4)C3)cc2)c1)C1CCC1 (stereo not given)	TDP1 cell CPT inconclusive, TDP1 cell noCPT inconclusive
Cc1cc(O)c(N=Cc2cc3c(cc2[N+](=O)[O-])OCO3)cc1C	TDP1 cell CPT inconclusive, TDP1 cell noCPT 21µM
COc1ccc(N2CCN(C(=O)C(=O)c3cc(OC)c4ccccc4c3)CC2)cc1	TDP1 cell CPT 23µM, HT1080 IDH1KD tx inconclusive, TDP1 cell noCPT 21µM
Nc1nonc1-n1nnc(C(=O)N/N=C/c2c(Cl)cccc2Cl)c1CSC1=NCCS1	none
CCC1CN(CCNC(=O)c2cscn2)Cc2cc(OC)ccc2O1 (stereo not given)	none (no result: HT1080 IDH1KD tx, IL-1B inflam inh, HT1080NT lethal)
CN(C)CCCNC(=S)N(CCCN(C)C)Cc1cc2cc3c(cc2[nH]c1=O)OCO3	none
COC(=O)c1sccc1S(=O)(=O)N(CC(=O)NCc1ccc(C)cc1)c1ccc(C)cc1	TDP1 cell CPT 23.1µM, TDP1 cell noCPT inconclusive (no result: HT1080 IDH1KD tx, IL-1B inflam inh, HT1080NT lethal)
CCOC(=O)c1ccc(NC2=CC(c3ccc(F)cc3)N(c3ccc(C(=O)OCC)cc3)C2=O)cc1 (stereo not given)	TDP1 cell CPT 16µM, TDP1 cell noCPT 18µM (no result: HT1080 IDH1KD tx, IL-1B inflam inh, HT1080NT lethal)
CCOc1ccc(C(=O)CC(C(=O)O)N2CCN(Cc3ccccc3)CC2)cc1 (stereo not given)	TDP1 cell CPT 21µM, TDP1 cell noCPT 3.7µM
COc1ccc(CCNC(=O)COc2coc(CN3c4ccccc4CC3C)cc2=O)cc1OC (stereo not given)	TDP1 cell CPT inconclusive, TDP1 cell noCPT 16µM
CS(=O)(=O)c1ccc(N)c(SSc2cc(S(C)(=O)=O)ccc2N)c1	TDP1 cell CPT inconclusive, IL-1B inflam inh -95, TDP1 cell noCPT inconclusive
O=C(CN1CCN(Cc2ccccc2Cl)C1=O)NCCCN1CCOCC1	none
COc1ccccc1NC(=S)N(Cc1ccco1)Cc1cc2cc(C)ccc2[nH]c1=O	TDP1 cell CPT 9.2µM, HT1080 IDH1KD tx inconclusive, HT1080NT lethal inconclusive, TDP1 cell noCPT 13µM
Cc1ccsc1/C=C(\C(=O)c1ccc(OC(C)C)cc1)c1nc2ccccc2o1	TDP1 cell CPT 16.4µM, IL-1B inflam inh -66.7, TDP1 cell noCPT 18.4µM
COc1cccc(CSc2nc3n(n2)C(CC(C)C)C(C(=O)Nc2ccccc2C)=C(C)N3)c1 (stereo not given)	TDP1 cell CPT inconclusive (no result: HT1080 IDH1KD tx, IL-1B inflam inh, HT1080NT lethal)
O=C(Nc1cccc(F)c1)c1cc(S(=O)(=O)N2CCOCC2)cs1	TDP1 cell noCPT inconclusive
Cn1cnc(S(=O)(=O)N2CCC(C(=O)N3CCN(c4ccc(Cl)cc4)CC3)CC2)c1	TDP1 cell CPT inconclusive (no result: HT1080 IDH1KD tx, IL-1B inflam inh, HT1080NT lethal)
CC(C)Oc1ccc(CNS(=O)(=O)c2cnc(N)nc2)cc1	none (no result: HT1080 IDH1KD tx, IL-1B inflam inh, HT1080NT lethal)
O=C(NCCSSCCNC(=O)c1ccccc1)c1ccccc1	TDP1 cell CPT 18µM, IL-1B inflam inh -68, TDP1 cell noCPT 16µM
S=C(NCCc1ccncc1)Nc1ccccc1	none
CCOC(=O)CSc1nc2c(sc(=S)n2-c2ccc(CC)cc2)c(=O)[nH]1	TDP1 cell noCPT inconclusive
c1cncc(-c2cn(C[C@H]3CC[C@@H]([C@@H]4CC[C@H](Cn5cc(-c6cccnc6)nn5)O4)O3)nn2)c1	none
Cc1ccc(C(=O)NCCNc2ccc([N+](=O)[O-])cc2C(F)(F)F)cc1	TDP1 cell CPT 18µM, HT1080 IDH1KD tx inconclusive, TDP1 cell noCPT 18µM
COC(=O)c1cc2sc(C)cc2n1Cc1cccc(OC)c1	TDP1 cell CPT inconclusive, TDP1 cell noCPT 23µM (no result: HT1080 IDH1KD tx, IL-1B inflam inh, HT1080NT lethal)
COc1cccc(CCc2nnc(N)s2)c1	none
O=C(O)c1cccnc1SCc1cccc(Br)c1	none
Cc1nn(C)c(C)c1S(=O)(=O)N1CCCC(C(=O)N2CCN(c3ccc(Cl)cc3)CC2)C1 (stereo not given)	TDP1 cell CPT 12µM, HT1080 IDH1KD tx inconclusive, TDP1 cell noCPT 6.5µM
Cc1nc(SC(C)C(=O)Nc2ccccc2C)cc(-c2ccccc2)n1 (stereo not given)	TDP1 cell CPT 14.6µM, TDP1 cell noCPT 20.6µM (no result: HT1080 IDH1KD tx, IL-1B inflam inh, HT1080NT lethal)
COc1cc(OC)c2c(C)cc(=O)oc2c1C(CCN1CCOCC1)c1ccc2c(c1)OCO2 (stereo not given)	TDP1 cell CPT 18.4µM, TDP1 cell noCPT 20.6µM
CCOc1ccc(CSc2nc(C)cc(COC)c2C#N)cc1OCC	TDP1 cell CPT inconclusive, TDP1 cell noCPT inconclusive
O=C1c2ccccc2C(=O)c2c(O)c(O)cc(O)c21	TDP1 cell CPT inconclusive, HT1080 IDH1KD tx inconclusive, HT1080NT lethal 9.2µM, TDP1 cell noCPT inconclusive
c1ccc(CSc2ccc(-c3ccco3)nn2)cc1	none
